According to the supplement of paper PMC4466140:

Legend:
Test in all cases: SPOT peptide array binding signal intensity (averaged, normalized) (arbitrary units (background-subtracted, floor 0; scale differs between SH3 domains)); higher = stronger binding of the SH3 domain to the peptide
[1] = biological target: AgAbp1
Outline: (§1)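 Cellulose membranes carried synthetic 15-mer peptides with cysteines swapped for serines. These were incubated overnight at 4°C with 10 μg/ml of GST-fused SH3 domains from four yeast species in TBS-based blocking buffer. Binding signal, detected with anti-GST antibody and quantified in Genespotter, is the normalized, background-subtracted spot intensity averaged over replicates, in arbitrary units specific to each domain.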

[2] = biological target: AgBbc1
Outline: as §1

[3] = biological target: AgBem1-D1
Outline: as §1

[4] = biological target: AgBzz1-D1
Outline: as §1

[5] = biological target: AgBzz1-D2
Outline: as §1

[6] = biological target: AgCyk3
Outline: as §1

[7] = biological target: AgFus1
Outline: as §1

[8] = biological target: AgHof1
Outline: as §1

[9] = biological target: AgHse1
Outline: as §1

[10] = biological target: AgLsb1
Outline: as §1

[11] = biological target: AgLsb4
Outline: as §1

[12] = biological target: AgMyo5
Outline: as §1

[13] = biological target: AgNbp2
Outline: as §1

[14] = biological target: AgRvs167
Outline: as §1

[15] = biological target: AgSho1
Outline: as §1

[16] = biological target: AgSla1-D1-D2
Outline: as §1

[17] = biological target: AgSla1-D3
Outline: as §1

[18] = biological target: CaAbp1-D1
Outline: as §1

[19] = biological target: CaAbp1-D2
Outline: as §1

[20] = biological target: CaBbc1
Outline: as §1

[21] = biological target: CaBem1-D1
Outline: as §1

[22] = biological target: CaBzz1-D1
Outline: as §1

[23] = biological target: CaBzz1-D2
Outline: as §1

[24] = biological target: CaCyk3
Outline: as §1

[25] = biological target: CaFus1
Outline: as §1

[26] = biological target: CaHof1
Outline: as §1

[27] = biological target: CaHse1
Outline: as §1

[28] = biological target: CaLsb1
Outline: as §1

[29] = biological target: CaLsb4
Outline: as §1

[30] = biological target: CaMyo5
Outline: as §1

[31] = biological target: CaNbp2
Outline: as §1

[32] = biological target: CaRvs167
Outline: as §1

[33] = biological target: CaRvs167-3
Outline: as §1

[34] = biological target: CaSho1
Outline: as §1

[35] = biological target: CaSla1-D1-D2
Outline: as §1

[36] = biological target: CaSla1-D3
Outline: as §1

[37] = biological target: ScAbp1
Outline: as §1

[38] = biological target: ScBbc1
Outline: as §1

[39] = biological target: ScBem1-D1
Outline: as §1

[40] = biological target: ScBzz1-D1
Outline: as §1

[41] = biological target: ScBzz1-D2
Outline: as §1

[42] = biological target: ScCyk3
Outline: as §1

[43] = biological target: ScFus1
Outline: as §1

[44] = biological target: ScHof1
Outline: as §1

[45] = biological target: ScHse1
Outline: as §1

[46] = biological target: ScLsb1
Outline: as §1

[47] = biological target: ScLsb2
Outline: as §1

[48] = biological target: ScLsb3
Outline: as §1

[49] = biological target: ScLsb4
Outline: as §1

[50] = biological target: ScMyo3
Outline: as §1

[51] = biological target: ScMyo5
Outline: as §1

[52] = biological target: ScNbp2
Outline: as §1

[53] = biological target: ScPex13
Outline: as §1

[54] = biological target: ScRvs167
Outline: as §1

[55] = biological target: ScSho1
Outline: as §1

[56] = biological target: ScSla1-D1-D2
Outline: as §1

[57] = biological target: ScSla1-D3
Outline: as §1

[58] = biological target: SpAbp1-D1
Outline: as §1

[59] = biological target: SpBbc1
Outline: as §1

[60] = biological target: SpBzz1-D1
Outline: as §1

[61] = biological target: SpBzz1-D2
Outline: as §1

[62] = biological target: SpCyk3
Outline: as §1

[63] = biological target: SpHof1
Outline: as §1

[64] = biological target: SpHof1-2
Outline: as §1

[65] = biological target: SpHof1-3
Outline: as §1

[66] = biological target: SpHse1
Outline: as §1

[67] = biological target: SpLsb1
Outline: as §1

[68] = biological target: SpLsb4
Outline: as §1

[69] = biological target: SpMyo1
Outline: as §1

[70] = biological target: SpNbp2
Outline: as §1

[71] = biological target: SpPex13
Outline: as §1

[72] = biological target: SpRvs167
Outline: as §1

[73] = biological target: SpSla1-D1-D2
Outline: as §1

[74] = biological target: SpSla1-D3
Outline: as §1

KMSRSPPRPPSLKII was tested, and the “SPOT peptide array binding signal intensity” value [1] was 329, the “SPOT peptide array binding signal intensity” value [2] was 145 and the “SPOT peptide array binding signal intensity” value [3] was 707. For the same binder, the “SPOT peptide array binding signal intensity” value [4] was 85.5, the “SPOT peptide array binding signal intensity” value [5] was 35 and the “SPOT peptide array binding signal intensity” value [6] was 4. For the same binder, the “SPOT peptide array binding signal intensity” value [7] was 180, the “SPOT peptide array binding signal intensity” value [8] was 17 and the “SPOT peptide array binding signal intensity” value [9] was 99. For the same binder, the “SPOT peptide array binding signal intensity” value [10] was 20, the “SPOT peptide array binding signal intensity” value [11] was no more than 0 and the “SPOT peptide array binding signal intensity” value [12] was 10.5. For the same binder, the “SPOT peptide array binding signal intensity” value [13] was 1350, the “SPOT peptide array binding signal intensity” value [14] was 4.5 and the “SPOT peptide array binding signal intensity” value [15] was 228. For the same binder, the “SPOT peptide array binding signal intensity” value [16] was 25, the “SPOT peptide array binding signal intensity” value [17] was 9.25 and the “SPOT peptide array binding signal intensity” value [18] was 734. The “SPOT peptide array binding signal intensity” value [19] was 1170, the “SPOT peptide array binding signal intensity” value [20] was 564 and the “SPOT peptide array binding signal intensity” value [21] was 83. For the same binder, the “SPOT peptide array binding signal intensity” value [22] was 1880, the “SPOT peptide array binding signal intensity” value [23] was 466 and the “SPOT peptide array binding signal intensity” value [24] was 36. The “SPOT peptide array binding signal intensity” value [25] was 974, the “SPOT peptide array binding signal intensity” value [26] was 0.5 and the “SPOT peptide array binding signal intensity” value [27] was 58.5. For the same binder, the “SPOT peptide array binding signal intensity” value [28] was 2.5, the “SPOT peptide array binding signal intensity” value [29] was 588 and the “SPOT peptide array binding signal intensity” value [30] was 44.5. The “SPOT peptide array binding signal intensity” value [31] was 1320, the “SPOT peptide array binding signal intensity” value [32] was 68 and the “SPOT peptide array binding signal intensity” value [33] was no more than 0. The “SPOT peptide array binding signal intensity” value [34] was 939, the “SPOT peptide array binding signal intensity” value [35] was 337 and the “SPOT peptide array binding signal intensity” value [36] was 258. The “SPOT peptide array binding signal intensity” value [37] was 178, the “SPOT peptide array binding signal intensity” value [38] was 69.5 and the “SPOT peptide array binding signal intensity” value [39] was 8. For the same binder, the “SPOT peptide array binding signal intensity” value [40] was 57, the “SPOT peptide array binding signal intensity” value [41] was 25.5 and the “SPOT peptide array binding signal intensity” value [42] was 5. The “SPOT peptide array binding signal intensity” value [43] was 463, the “SPOT peptide array binding signal intensity” value [44] was 0.75 and the “SPOT peptide array binding signal intensity” value [45] was 99.5. For the same binder, the “SPOT peptide array binding signal intensity” value [46] was 39.8, the “SPOT peptide array binding signal intensity” value [47] was 18 and the “SPOT peptide array binding signal intensity” value [48] was 742. The “SPOT peptide array binding signal intensity” value [49] was 142, the “SPOT peptide array binding signal intensity” value [50] was 142 and the “SPOT peptide array binding signal intensity” value [51] was 47.2. For the same binder, the “SPOT peptide array binding signal intensity” value [52] was 2300, the “SPOT peptide array binding signal intensity” value [53] was 464 and the “SPOT peptide array binding signal intensity” value [54] was 123. The “SPOT peptide array binding signal intensity” value [55] was 634, the “SPOT peptide array binding signal intensity” value [56] was 653 and the “SPOT peptide array binding signal intensity” value [57] was 270. For the same binder, the “SPOT peptide array binding signal intensity” value [58] was 177, the “SPOT peptide array binding signal intensity” value [59] was 6.75 and the “SPOT peptide array binding signal intensity” value [60] was 1270. For the same binder, the “SPOT peptide array binding signal intensity” value [61] was 79.2, the “SPOT peptide array binding signal intensity” value [62] was 9 and the “SPOT peptide array binding signal intensity” value [63] was 19.5. For the same binder, the “SPOT peptide array binding signal intensity” value [64] was 27, the “SPOT peptide array binding signal intensity” value [65] was 139 and the “SPOT peptide array binding signal intensity” value [66] was 70. The “SPOT peptide array binding signal intensity” value [67] was 9.75, the “SPOT peptide array binding signal intensity” value [68] was 1060 and the “SPOT peptide array binding signal intensity” value [69] was 224. The “SPOT peptide array binding signal intensity” value [70] was 146, the “SPOT peptide array binding signal intensity” value [71] was 17 and the “SPOT peptide array binding signal intensity” value [72] was 92.3. For the same binder, the “SPOT peptide array binding signal intensity” value [73] was 17 and the “SPOT peptide array binding signal intensity” value [74] was 138.
